This is an account of results in paper PMC12136788.

T1: UNK ZnF1-6 (called full-length) (human, UniProt Q9C0B0 30-357)
T1 sequence: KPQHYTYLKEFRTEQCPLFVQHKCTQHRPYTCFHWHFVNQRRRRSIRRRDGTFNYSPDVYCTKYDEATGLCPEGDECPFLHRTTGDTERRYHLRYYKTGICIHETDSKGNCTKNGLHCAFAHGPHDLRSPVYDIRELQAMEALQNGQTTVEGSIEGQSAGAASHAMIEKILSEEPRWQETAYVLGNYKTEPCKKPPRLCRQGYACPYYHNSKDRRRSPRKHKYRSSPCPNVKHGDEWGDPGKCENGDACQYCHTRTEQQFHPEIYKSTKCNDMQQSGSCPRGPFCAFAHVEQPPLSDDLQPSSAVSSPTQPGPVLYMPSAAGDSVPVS

B1: chr1:42176760:42176861:-|3pUTR|ENSG00000198815|msi1|FALSE|bound_elsewhere (ssRNA)
RNA: GGGAGUUCUACAGUCCGACGAUCGUCGCUCAGAUGUCCUUUGAAGUGGGAGGGAAUCAAUCCGGGGAUAAUUUCAAAUGGAAUAGAGUAUUUUGAUAUUGUUCAUUCAGAGGGUGAUGUGUACAUAUCUAUAUUGUAUAUAUGCAACAGAGGAUUGAGCAUCA
B2: chr8:108778973:108784180:-|three_prime_utr|ENSG00000164841|control|control|control (ssRNA)
RNA: GGGAGUUCUACAGUCCGACGAUCAAGUUUAUUUCACAAACCAACAGCCAGUAAGUGUUUUUGUUCUCUAUGUGUCUUCUAUUUAGAAGAAAAGCCAUGUAAGAUGUAUAAGAAACCACAACCAGCCACACCUAUCCUUCUGAACAACAGAGGAUUGAGCAUCA
B3: ENSG00000072803:stop:overlap|stop_codon|ENSG00000072803|stop_codon|NA|stop_codon (ssRNA)
RNA: GGGAGUUCUACAGUCCGACGAUCCUGGAUACAGUAAACGGAAAGAAUCUUGGAAGAUGCUUGACUGCUGUCUUUUCUCAGACUAGUCUGAAAGGGAAAACCCCCAUUCAUUCUGGAUUGGUGGAUCUGAAGUACAAAAUAUUUCAACAGAGGAUUGAGCAUCA
B4: chrX:47571900:47572933:-|three_prime_utr|ENSG00000008056|control|control|control (ssRNA)
RNA: GGGAGUUCUACAGUCCGACGAUCAAACCUGACUCCUCCUGGCCCUAAAUCCGGUUCUCACAUGUGGAAUCCCCAAGUCCUUUUAGAACCCCACUCGUGGUCACUUCAGGAUCUACUUCUGUUUUAGAACCUCCACAUUCCUGACAACAGAGGAUUGAGCAUCA
B5: chr19:39539560:39539696:-|CDS|ENSG00000176396|unk|FALSE|unique (ssRNA)
RNA: GGGAGUUCUACAGUCCGACGAUCCGGGAACGGAGGCCUGGCUGCGUUGCCCUAUCUCCGUCUCCGCCACCCACUUAGCGUUUUAGGCAUCAAUUACCAGCAGUUUCUCCGCCACUAUCUGGAAAAUUACCCGAUUGCUCCCGGCAACAGAGGAUUGAGCAUCA
B6: chr1:161190761:161190881:-|3pUTR|ENSG00000158859|msi1|FALSE|unique (ssRNA)
RNA: GGGAGUUCUACAGUCCGACGAUCUGCGGGUCACAGGAGGGAGGGGGAAGGCAGGGAGGGCCUGGGCCCCAGUUGUAUUUAUUUAGUAUUUAUUCACUUUUAUUUAGCACCAGGGAAGGGGACAAGGACUAGGGUCCUGGGGAACAACAGAGGAUUGAGCAUCA
B7: chr8:37861146:37861251:-|3pUTR|ENSG00000156675|unk|FALSE|unique (ssRNA)
RNA: GGGAGUUCUACAGUCCGACGAUCCUGUGCAGAGCAAGAAGAUGAUACUUAUUUUUGAAUUUGUAUUUUUAAAACUAGAUUUAUAGACUUUUUUUUUUUUUAACUAGGGCACUUGCUUCCUUCUUAGCUAAAAGCACCAGCUGACAACAGAGGAUUGAGCAUCA
B8: chr5:180576808:180576909:+|3pUTR|ENSG00000113300|unk|FALSE|unique (ssRNA)
RNA: GGGAGUUCUACAGUCCGACGAUCUAUUUUCCGUGUCCUAAAUAAUUUUCAAUAAUCUAUAAUCCCUAAAAUGCAAUAAAAACUAGUAUGUUUUCACGGUGUAUAUUUUUUUUCAAAAAUUCUGUAACAAAUAUAUUUAAUGUGCAACAGAGGAUUGAGCAUCA
B9: chr4:87473334:87473774:-|three_prime_utr|ENSG00000152583|control|control|control (ssRNA)
RNA: GGGAGUUCUACAGUCCGACGAUCCUUUCCAGCAUCCUCCUCUGUUCUAACCACUUCAGAAAUAUAUGCAGCUGUGAUACUUGUAGAUUUAUAUUUAGCAAAAUGUUAGCAUGUAUGACAAGACAAUGAGAGUAAUUGCUUGACCAACAGAGGAUUGAGCAUCA
B10: chr15:93024873:93024975:+|3pUTR|ENSG00000173575|unk|total|mutant (ssRNA)
RNA: GGGAGUUCUACAGUCCGACGAUCGGUCCAGCUCUGAUUCGGGUCACCACUCCUGCACUUUGGCACCCCAUCCCAUUCCAGCCCCGUUCUGGCCUCCCACUUUGACGGGCACUUGGAGGAGGAGCUGACUGUGUGUGUACCAGCCAACAGAGGAUUGAGCAUCA
B11: chr7:20412070:20412171:+|3pUTR|ENSG00000105855|msi1|total|mutant (ssRNA)
RNA: GGGAGUUCUACAGUCCGACGAUCCUUUUUUUUUAUAAUAAACUUCCAAGAUUUGCUGUCUUCCAGCACUUGAGUUAAAGUACCCGAUACUGCAUUUUGAUGAAGACUAACCCCAUCUCAUAUUCUACCCUAAAGAGAACUGAACAACAGAGGAUUGAGCAUCA
B12: chr5:180576808:180576909:+|3pUTR|ENSG00000113300|unk|total|mutant (ssRNA)
RNA: B8 RNA with U83C, A84C
B13: chr19:18196783:18197469:-|three_prime_utr|ENSG00000105649|control|control|control (ssRNA)
RNA: GGGAGUUCUACAGUCCGACGAUCACUACCCGGGCCUGACCCGGCCCCUACCAGCCACGGGCACAAGACCCCUGCUCCUGACUUAGCCCGUCACCCUUAUUUAUUAUUGUAGCUAUUUAUUUAUUUAUUGAAGAUGUCCCCCAGCAACAGAGGAUUGAGCAUCA
B14: chr1:161190761:161190881:-|3pUTR|ENSG00000158859|msi1|total|mutant (ssRNA)
RNA: B6 RNA with U83C, A84C, U104C, A105C, U129C, A130C
B15: chr7:80742902:80743013:-|3pUTR|ENSG00000075223|msi1_unk|total|mutant (ssRNA)
RNA: GGGAGUUCUACAGUCCGACGAUCUCAGAGUCACAGUUCCCUUUAUUUCACAUAAGCCCAAACUGACCGACAGUAACGGUGUUCCGUUUUAUACUAUAUUUGUGCUAUUUAAUUCUUUCUAUUUUCACAAUUAUUAAAUUGUGUCAACAGAGGAUUGAGCAUCA
B16: ENSG00000181035:stop:overlap|stop_codon|ENSG00000181035|stop_codon|NA|stop_codon (ssRNA)
RNA: GGGAGUUCUACAGUCCGACGAUCUGGGCAUCAGCUUCACCACCUUCGACCUCAUGCAGAUCCUGCUGCGGCACCUGCAGAGCUAGGGGACCCUGAGCUGCUCUCAGGACGGUGGACCGGUGACCCCUUUGUAUUCUGGGCCCACAACAGAGGAUUGAGCAUCA

Positions count from the first letter of the chain named. In all, about 5,800 sequences were measured (“enrichment r”: median about 0.68, highest 2% from about 11 on). The sample as a whole holds a higher share of the highest values than the screen did.

The target of the test is T1, UNK ZnF1-6 (called full-length). Put plainly: nsRBNS (natural sequence RNA bind-n-seq); RBNS binding buffer (assumed for nsRBNS): 25 mM Tris pH 7.5, 150 mM KCl, 3 mM MgCl2, 0.01% Triton X-100, 500 ug/ml BSA, 20 U/ml SUPERase-In, 4 C; UNK is unkempt and MSI1 is Musashi-1; names of the RNAs are library labels; protein concentration not given here; high values mean tight binding.
As for B1, the binding signal was determined as 1.26 enrichment R.

Molecule B2 registered a binding signal of 0.507 enrichment R.

With B3, the binding signal stood at 1.04 enrichment R.

In turn, B4 returned a binding signal of 0.975 enrichment R.

The molecule B5 yielded a binding signal of 1.3 enrichment R.

B6: the binding signal was determined as 32.9 enrichment R.

B7 displayed a binding signal of 53.1 enrichment R.

B8 showed a binding signal of 20.9 enrichment R.

For B9, the binding signal came out at 2.1 enrichment R.

In the case of B10, the binding signal was found to be 4.11 enrichment R.

The molecule B11 displayed a binding signal of 0.911 enrichment R.

Molecule B12 registered a binding signal of 10.6 enrichment R.

As for B13, the binding signal came out at 66 enrichment R.

Molecule B14 yielded a binding signal of 2.05 enrichment R.

Take B15: the binding signal turned out to be 1.71 enrichment R.

Consider B16, for which the binding signal is 1.2 enrichment R.
